SMILES strings stand for the structures. The campaign covered roughly 290,000 compounds. About 11,000 (3.8%) were called active. This is one part of a sample in which actives are shown more often than they occur. Values without a mark were called inactive.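 How the source made its calls: active means mean replicate inhibition above about 79%, with every replicate also reaching it (limit read from the data); inconclusive means only one of the two criteria met; inactive means mean below limit and not every replicate reaching it.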

As a reminder, the inhibition is the relative decrease from the control value, in per cent.

Sequence of FAD-linked sulfhydryl oxidase ALR (Homo sapiens) (P55789 whole entry, looked up): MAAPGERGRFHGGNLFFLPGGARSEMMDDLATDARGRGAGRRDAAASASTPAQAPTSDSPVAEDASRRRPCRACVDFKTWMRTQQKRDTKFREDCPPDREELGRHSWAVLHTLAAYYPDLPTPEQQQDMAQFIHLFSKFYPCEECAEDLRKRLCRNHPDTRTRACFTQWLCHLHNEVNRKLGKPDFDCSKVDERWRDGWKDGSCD

This test has as its target FAD-linked sulfhydryl oxidase ALR (Homo sapiens) (UniProt P55789). The test is described as follows: inhibitors of human ALR sulfhydryl oxidase, primary screen, biochemical, H2O2 detection, HRP-luminol luminescence, single point (AID 485317). As to conditions: purified ALR, DTT oxidation, hits give high values, concentration not given here.
In the case of `COc1ccc(C(=O)NCC(=O)N/N=C/c2ccc([N+](=O)[O-])o2)cc1OC`, the inhibition is -60.3%.

With `CC1CC(=S)Nc2ccccc2N1Cc1ccccc1` (stereo not drawn), the inhibition was 99% (active). `COc1ccc(C2(C)ON(c3ccccc3C(F)(F)F)C2=O)cc1` (stereo not drawn): the inhibition is 1.44%. With `Cc1ccc(N=C2SCCCN2C(=O)c2cccc(N3C(=O)CCC3=O)c2)cc1Cl` the figure was -9.4%.

Consider `CCCCN1C(N)=NC[C@@H]1CC1CCCCC1`, for which the inhibition was 98.3% (active). Take `CC(=O)NNc1cc(=O)c2c(=O)n(C)c(=O)n(C)c2[nH]1`: the inhibition was 90.2% (active). With `CCOc1ncccc1C(=O)OCC(=O)c1c[nH]c2ccccc12` the figure was 16.6%; with `Cc1ccc(N2C(=O)CC(Sc3ncn[nH]3)C2=O)cc1` (stereo not drawn), 45.4%; with `O=C(Nc1ccc(F)c([N+](=O)[O-])c1)C1CCCO1` (stereo not drawn), -26.1%. Under `COc1ccc(-c2cc(C(F)(F)F)nc(SCCC(=O)NCc3ccco3)n2)cc1` stands 96.7% (active); under `C=CCC[C@@H](Cc1ccc(F)cc1)C(=O)OC[C@@H](C)NC(=O)[C@H](CC=C)CC(=O)N(CCO)Cc1ccccc1`, -10.3%.

As for `Cc1ccsc1C(=O)OCC(=O)NCCc1ccccc1`, the inhibition was -5.18%. With `Cc1ccc(Br)c(NS(=O)(=O)c2cccc(C(=O)N3CCNC(=O)C3)c2)c1`, the inhibition is -0.146%.

Turning to `COc1ccc(OCC(=O)Nc2cc(C)c(Cl)cc2OC)c([N+](=O)[O-])c1`, the inhibition was -2.93%.

For `COc1ccc(CCNC(=O)CS(=O)(=O)Cc2nc(-c3ccc(C)cc3)oc2C)cc1OC`, the inhibition was 21.5%. As for `COc1ccc2[nH]c3ccc(OC)cc3c2c1`, the inhibition is 97.3% (active). Under `CN1C(=O)/C(=C/c2ccco2)SC1=Nc1cccc(C(=O)O)c1` stands 1.79%; under `Cc1c(C(=O)N2CCCc3ccccc32)oc2ccccc12`, 1.77%; under `CC(=O)Nc1ccc(NC(=O)C(NS(=O)(=O)c2ccc3c(c2)OCCO3)C(C)C)cc1` (stereo not drawn), 1.95%. As for `Cc1ccc(S(=O)(=O)NCCNC(C)c2ccc(Br)cc2)cc1` (stereo not drawn), the inhibition is -1.35%. As to `CCOC(=O)C1CCN(C(=O)c2cccc(S(=O)(=O)N(CC)c3ccccc3)c2)CC1`, the inhibition was -13.6%. As to `COc1ccc(C(=O)N2CCN(c3ccc(C(C)=O)cc3F)CC2)cc1S(=O)(=O)NC1CC1`, the inhibition was 2.33%. Under `COc1cccc2[nH]c(C(=O)NCCc3ccccc3)cc12` stands -7.11%.

In the case of `COC(=O)c1ccc(CSc2ccc(S(=O)(=O)N3CCCCC3)cn2)cc1`, the inhibition was 98.5% (active).

On to `Cc1cc(N2C(=O)C(O)=C(C(=O)c3ccc(C)o3)C2c2ccc(OCc3ccccc3)cc2)no1` (stereo not drawn), for which the inhibition was 38.2%.

As for `COC(=O)CN1C(=S)N(c2ccccc2)C(=O)C1CC(=O)Nc1ccc(Cl)cc1` (stereo not drawn), the inhibition was 1.89%.

For the compound `COc1ccc(C(=O)C(C)OC(=O)c2cccc(S(=O)(=O)Nc3c(C)n(C)n(-c4ccccc4)c3=O)c2)cc1` (stereo not drawn), the inhibition was -0.831%. As to `Cc1cc(N/N=C\c2ccc(Br)cc2)nc(-n2nc(C)cc2C)n1`, the inhibition is -2.32%.

On to `Clc1ccc(-c2csc(-c3ccncc3)n2)cc1`, for which the inhibition was -4.48%. As for `CCc1ccc2ncc(C(=O)c3ccccc3)c(N3CCOCC3)c2c1`, the inhibition was 97.1% (active). Regarding `CC1(NC(=O)CCS(=O)(=O)c2ccc(Cl)cc2)CCS(=O)(=O)C1` (stereo not drawn), the inhibition is -4.01%.

With `C=CCOc1ccc(/C=C/C(=O)OCC(=O)NC(C)c2ccc(F)cc2)cc1` (stereo not drawn), the inhibition was -7.12%. As to `CC(C)n1cnc2c(NCc3ccccc3)cc(N[C@@H](CO)Cc3ccccc3)cc21`, the inhibition is -30.8%. Take `CCOc1ccc(C(=O)Nc2ccc(S(=O)(=O)NCC3CCCO3)cc2)cc1OCC` (stereo not drawn): the inhibition was 1.23%. As for `Cc1nc2ccc(C(=O)O)cc2[nH]1`, the inhibition was -25.4%. Consider `Cc1cc(=O)[nH]c(SCc2ccc(Cl)cc2)n1`, for which the inhibition was -9.56%. Turning to `CC(NC(=O)c1cccc(S(=O)(=O)N2CCc3ccccc3C2)c1)c1ccco1` (stereo not drawn), the inhibition was -3.35%. With `CN1CCN(CCC(=O)N/N=C/C=C2\N(C)c3ccccc3C2(C)C)CC1` the figure was 99% (active); with `CN(CC(=O)NC1CCCCC1)S(=O)(=O)c1ccc(Br)s1`, -15%; with `C=C(C)COc1ccc(-c2n[nH]c(C)c2-c2ccccc2OC)c(O)c1`, -0.153%. Regarding `COc1ccc(NC(=O)CSc2nnc(-c3cccs3)n2Cc2ccco2)cc1OC`, the inhibition was -13.2%. As for `COc1ccccc1/C=N/Nc1nc(C)c(C(C)=O)s1`, the inhibition is 3.01%. Regarding `Cc1ccc(S(=O)(=O)N2[C@@H](c3cccc4ccccc34)C(C(=O)O)=C[C@H]2C(C)(C)C)cc1`, the inhibition is 9.1%.

On to `COc1ccc(C2(c3ccc(OC)cc3)NC(=O)N(CC(=O)Nc3cc(C)on3)C2=O)cc1`, for which the inhibition was -0.145%. As for `Cc1ccc2nc(SCC(=O)N3CC(C)OC(C)C3)nc(=O)n2c1` (stereo not drawn), the inhibition is -0.878%. Take `Cc1cc(C)c(OCC(=O)N/N=C/c2ccco2)c(C)c1`: the inhibition was -5.47%. With `COc1ccc(NC(=O)CSc2nnc(Cc3ccccc3)c(=O)n2N)cc1`, the inhibition is 98.6% (active). With `COc1ccc(-n2c(-c3ccc(OC)c(OC)c3)n[nH]c2=S)cc1`, the inhibition is 94% (active). `CCN(CC)c1ccc(NC(=O)C2CCC(CNc3c(N4CCCC4)c(=O)c3=O)CC2)c(C)c1` (stereo not drawn): the inhibition was 99.4% (active).

Consider `C=CC[C@@H](CC(=O)N[C@H](CO)Cc1ccccc1)C(=O)N[C@H](C)COC(=O)[C@@H](CC=C)Cc1ccc(F)cc1`, for which the inhibition is 2.31%.

On to `O=S(=O)(Nc1ncnc2sccc12)c1cccc(F)c1`, for which the inhibition was 8.21%. Under `O=C(c1cc(-c2ccc(O)cc2)on1)N1CCCc2ccccc21` stands 98.8% (active); under `CCCCn1c(-c2cccc(C)c2)nc2cc3[nH]c(=O)c(C(C)C)nc3cc21`, -32.5%. Regarding `COc1ccccc1C(=O)COC(=O)COc1ccc(C#N)cc1`, the inhibition was 10.4%. Turning to `CCCCN1C(=O)/C(=C2/Sc3ccc(Cl)cc3N2CC)SC1=S`, the inhibition is -23.2%.

As for `COc1cc(/C=C2/C(=O)NN(c3cccc(Cl)c3)C2=O)cc(Br)c1O`, the inhibition was 98.2% (active). With `Cc1ccsc1C(=O)N[C@@H](C)c1nnc2ccccn12` the figure was -3.18%; with `O=C(Nc1ccc2nc3n(c(=O)c2c1)CCCC3)c1ccc(Cl)nc1`, 0.685%.

(Values after PubChem BioAssay AID485317 (Broad Institute, 2010).)
